Experimental data: paper PMC5540273 (PLoS ONE, 2017)

test system: PRKCI; details: concentration: 1 μM, replicates: in singlicate; n = 1
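Further: KINOMEscan kinase panel screen.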

Compound | %Inh [%]
COc1ccc(Nc2ncc(C#N)c(Nc3ccccc3C(N)=O)n2)cc1N1CCN(C)CC1.Cl [GSK1558669] | 96.6
O=C(Nc1cccc(-c2nn3ncccc3c2-c2ccnc(Nc3cccc(C(F)(F)F)c3)n2)c1)c1c(F)cccc1F [GSK299495] | 19
Cc1cccc(-c2nc(Nc3ccc4ncsc4c3)c3ccccc3n2)n1 [GW867588] | 14
Cl.Nc1ncnc2occ(-c3ccc(NC(=O)Nc4cc(C(F)(F)F)ccc4F)cc3)c12 [SB-707548] | 25
C[C@@H](Oc1cc(-n2cnc3ccc(NC(=O)NC(C)(C)C)cc32)sc1C(N)=O)c1ccccc1Cl [GSK346294] | 0
c1ccc(-c2cc(-c3c[nH]nc3-c3ccccn3)ccn2)cc1 [GW576604] | 23
Cc1nnc(-c2ccc3occ(-c4ccc(C(C)O)cc4)c3c2)o1 (stereo not shown) | 12
CC(C)Oc1ccc2c(-c3ccnc(Nc4ccc(N5CCN(C)CC5)cc4)n3)cnn2n1 [GW696155] | 26
NS(=O)(=O)c1cccc(-c2ccc3ncc(N4CCOCC4)nc3c2)c1 [GSK1535721] | 21
Fc1ccc(-c2ncn(CCCN3CCOCC3)c2-c2ccccn2)cc1 [SB-211742] | 100
CN(C1=C(c2ccccc2)C(=O)NC1=O)c1ccccc1 [SB-334860] | 33
CCc1nc(-c2cccc(C)c2)c(-c2ccnc(NCc3ccccc3)c2)s1 | 0
O=C(NCCNc1ccnc(Nc2ccc(F)cc2)n1)Nc1ccccc1F [GSK1379880] | 25
O=c1cc(N2CCOCC2)nc2n(Cc3cccc(F)c3)ccn12 [GSK2297430] | 0
CC(C)(C)n1cnc2c(N)ncnc21 [SKF-97359] | 0
O=c1cc(N2CCOCC2)nc2n(Cc3cccc(C(F)(F)F)c3)ccn12 [GSK2297543] | 4
Cc1cccc(Cn2ccn3c(=O)cc(N4CCOCC4)nc23)c1 [GSK2297542] | 14
O=C(NCCNc1ccnc(Nc2ccc(F)cc2)n1)c1cc2ccccc2s1 [GSK1379874] | 0

Compound | %Inh [%]
Cn1ccc2ncnc(Oc3ccc(NC(=O)Nc4ccncc4)c(Cl)c3)c21 | 0
COc1ccc(COc2cc(-n3cnc4ccccc43)sc2C(N)=O)cc1 [GSK1024304] | 0
Cc1ccc(C(=O)NCC(N)=O)cc1-n1c(C)cc(OCc2ccc(F)cc2F)c(Br)c1=O | 36
Cc1ccc(NC(=O)c2ccnc(N3CCN(C)CC3)c2)cc1-c1ccc(C(=O)NCC2CC2)cc1 [GW775604] | 0
Fc1ccc(-c2nn3c(OCC(F)(F)F)cccc3c2-c2ccncc2)cc1 [GW514784] | 25
Fc1ccc(-c2ncn(CCCN3CCOCC3)c2-c2cccnc2)cc1 [SB-211743] | 23
O=C(NOCC1CC1)c1ccc(F)c(F)c1Nc1ccc(I)cc1Cl | 0
O=C(Nc1n[nH]c2cc(-c3cccc(F)c3)ccc12)C1CC1 [SB-735464] | 0
COc1ccc(Nc2nccc(N3CCC(NC(=O)Nc4cccc(C(C)=O)c4)C3)n2)cc1 (stereo not shown) [GSK1379731] | 18
N#Cc1ccc(-c2cc(-c3c[nH]nc3-c3ccccn3)ccn2)cc1 [GW693028] | 0
COC(=O)Nc1nc2cc(Oc3ccc(NC(=O)Nc4cc(F)ccc4F)cc3)ccc2[nH]1.Cl [GW701424] | 0
O=c1cc(N2CCOCC2)nc2n(Cc3cccc4ccccc34)ccn12 [GSK2333389] | 7
c1ccc(-c2n[nH]cc2-c2ccnc3ccccc23)nc1 [GW271431] | 0
Nc1nccc(-c2c(-c3ccc(F)cc3)ncn2C2CCN(CC(F)(F)F)CC2)n1 [SB-236560] | 14
NCC(NC(=O)c1cc(-c2cn[nH]c2)c(-c2ccnc3[nH]ccc23)s1)c1ccccc1.O=C(O)C(F)(F)F.O=C(O)C(F)(F)F (stereo not shown) [GSK1325775] | 25
Cc1c2ccc(N(C)c3ccnc(Nc4cccc(S(N)(=O)=O)c4)n3)cc2nn1Cc1ccccc1.Cl.Cl [GW787226] | 0
COc1ccc(S(=O)(=O)NC2CCN(c3cc(C)nc(Nc4cccc(C#N)c4)n3)CC2)cc1.O=C(O)C(F)(F)F [GSK1653539] | 3

test system: PRKCQ; details: concentration: 1 μM, replicates: in singlicate; n = 1

Compound | %Inh [%]
COc1ccc(Nc2ncc(C#N)c(Nc3ccccc3C(N)=O)n2)cc1N1CCN(C)CC1.Cl [GSK1558669] | 96.5
O=C(Nc1cccc(-c2nn3ncccc3c2-c2ccnc(Nc3cccc(C(F)(F)F)c3)n2)c1)c1c(F)cccc1F [GSK299495] | 49
Cc1cccc(-c2nc(Nc3ccc4ncsc4c3)c3ccccc3n2)n1 [GW867588] | 5
Cl.Nc1ncnc2occ(-c3ccc(NC(=O)Nc4cc(C(F)(F)F)ccc4F)cc3)c12 [SB-707548] | 15
C[C@@H](Oc1cc(-n2cnc3ccc(NC(=O)NC(C)(C)C)cc32)sc1C(N)=O)c1ccccc1Cl [GSK346294] | 15
c1ccc(-c2cc(-c3c[nH]nc3-c3ccccn3)ccn2)cc1 [GW576604] | 0
Cc1nnc(-c2ccc3occ(-c4ccc(C(C)O)cc4)c3c2)o1 (stereo not shown) | 5
CC(C)Oc1ccc2c(-c3ccnc(Nc4ccc(N5CCN(C)CC5)cc4)n3)cnn2n1 [GW696155] | 0
NS(=O)(=O)c1cccc(-c2ccc3ncc(N4CCOCC4)nc3c2)c1 [GSK1535721] | 2
Fc1ccc(-c2ncn(CCCN3CCOCC3)c2-c2ccccn2)cc1 [SB-211742] | 0
CN(C1=C(c2ccccc2)C(=O)NC1=O)c1ccccc1 [SB-334860] | 7
CCc1nc(-c2cccc(C)c2)c(-c2ccnc(NCc3ccccc3)c2)s1 | 31
O=C(NCCNc1ccnc(Nc2ccc(F)cc2)n1)Nc1ccccc1F [GSK1379880] | 0
O=c1cc(N2CCOCC2)nc2n(Cc3cccc(F)c3)ccn12 [GSK2297430] | 11
CC(C)(C)n1cnc2c(N)ncnc21 [SKF-97359] | 0
O=c1cc(N2CCOCC2)nc2n(Cc3cccc(C(F)(F)F)c3)ccn12 [GSK2297543] | 8
Cc1cccc(Cn2ccn3c(=O)cc(N4CCOCC4)nc23)c1 [GSK2297542] | 28
O=C(NCCNc1ccnc(Nc2ccc(F)cc2)n1)c1cc2ccccc2s1 [GSK1379874] | 0

Compound | %Inh [%]
Cn1ccc2ncnc(Oc3ccc(NC(=O)Nc4ccncc4)c(Cl)c3)c21 | 0
COc1ccc(COc2cc(-n3cnc4ccccc43)sc2C(N)=O)cc1 [GSK1024304] | 32
Cc1ccc(C(=O)NCC(N)=O)cc1-n1c(C)cc(OCc2ccc(F)cc2F)c(Br)c1=O | 26
Cc1ccc(NC(=O)c2ccnc(N3CCN(C)CC3)c2)cc1-c1ccc(C(=O)NCC2CC2)cc1 [GW775604] | 0
Fc1ccc(-c2nn3c(OCC(F)(F)F)cccc3c2-c2ccncc2)cc1 [GW514784] | 12
Fc1ccc(-c2ncn(CCCN3CCOCC3)c2-c2cccnc2)cc1 [SB-211743] | 0
O=C(NOCC1CC1)c1ccc(F)c(F)c1Nc1ccc(I)cc1Cl | 0
O=C(Nc1n[nH]c2cc(-c3cccc(F)c3)ccc12)C1CC1 [SB-735464] | 5
COc1ccc(Nc2nccc(N3CCC(NC(=O)Nc4cccc(C(C)=O)c4)C3)n2)cc1 (stereo not shown) [GSK1379731] | 18
N#Cc1ccc(-c2cc(-c3c[nH]nc3-c3ccccn3)ccn2)cc1 [GW693028] | 15
COC(=O)Nc1nc2cc(Oc3ccc(NC(=O)Nc4cc(F)ccc4F)cc3)ccc2[nH]1.Cl [GW701424] | 0
O=c1cc(N2CCOCC2)nc2n(Cc3cccc4ccccc34)ccn12 [GSK2333389] | 0
c1ccc(-c2n[nH]cc2-c2ccnc3ccccc23)nc1 [GW271431] | 0
Nc1nccc(-c2c(-c3ccc(F)cc3)ncn2C2CCN(CC(F)(F)F)CC2)n1 [SB-236560] | 12
NCC(NC(=O)c1cc(-c2cn[nH]c2)c(-c2ccnc3[nH]ccc23)s1)c1ccccc1.O=C(O)C(F)(F)F.O=C(O)C(F)(F)F (stereo not shown) [GSK1325775] | 90.3
Cc1c2ccc(N(C)c3ccnc(Nc4cccc(S(N)(=O)=O)c4)n3)cc2nn1Cc1ccccc1.Cl.Cl [GW787226] | 0
COc1ccc(S(=O)(=O)NC2CCN(c3cc(C)nc(Nc4cccc(C#N)c4)n3)CC2)cc1.O=C(O)C(F)(F)F [GSK1653539] | 0
